Experimental findings from PubChem BioAssay AID624256 (NMMLSC, 2012) are described below.

Hit rate of the full screen: of about 360,000 compounds, about 3,700 (1%) were called active. Roughly 2% stayed inconclusive and do not appear here.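 The calls were made as follows: active = normalized GFP-positive differentiation at or above the plate's own cutoff, the solvent-only control mean plus 3 SD; inconclusive = no clear call, values can overlap the other calls; inactive = the rest.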 Only a selection was taken, and actives are over-represented in it overall.

The experiment can be described thus: HoxA9-arrested leukemia cell differentiation promoters – flow cytometry, MLPCN library, primary screen (AID 624256).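 As to GFP+ MAC1+ double positive: cells exposed to compound for four days before flow analysis.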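 As to normalized GFP-positive differentiation: cells exposed to compound for four days before flow analysis; 0% = DMSO wells and 100% = fulvestrant positive control at 5 µM.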 The settings on record: ER-HoxA9 myeloid progenitors, lysozyme-GFP differentiation, at 10 µM; GFP+ MAC1+ double positive: measured here: differentiation confirmed by MAC1 staining, stronger effect = higher value; normalized GFP-positive differentiation: stronger effect = higher value.
Consider `Cc1ccc(S(=O)(=O)N2CCCCC2)cc1NC(=O)c1cccnc1`, for which the GFP+ MAC1+ double positive is 1.2% and the result was inactive.

Turning to `COC(=O)C[C@H]1C=C[C@@H](NS(=O)(=O)c2ccc(C)cc2)[C@@H](CO)O1`, the GFP+ MAC1+ double positive came out at 2.1% and the molecule was classed as inactive.

As for `COc1ccc(CCCNC(=O)C2Cc3c(-c4cccc(C(N)=O)c4)ccnc3O2)cc1` (configuration not stated), the GFP+ MAC1+ double positive turned out to be 0.5% and the outcome was inactive.

Regarding `O=C(Nc1ccc(S(=O)(=O)NCC2CCCO2)cc1)c1ccc(F)cc1` (configuration not stated), the GFP+ MAC1+ double positive amounted to 0.4% and the molecule was called inactive.

On to `Nc1c(C(=O)c2cccs2)sc2nsc(SCCN3CCCCC3)c12`, for which the GFP+ MAC1+ double positive amounted to 6% and the normalized GFP-positive differentiation is 344% (active).

`COc1ccc(-c2[nH][nH]c(=O)c2NC(=O)c2ccc([N+](=O)[O-])cc2)cc1`: the GFP+ MAC1+ double positive worked out at 0.8% and the molecule was called inactive.

Consider `Cc1cc2nc(-c3ccco3)c(Cc3cccc(F)c3)n2c(C)c1Br`, for which the GFP+ MAC1+ double positive was found to be 0.9% and the molecule was called inactive.

As for `CN(C)c1ccc(/C=C2\NC(=S)N(Cc3ccccc3)C2=O)cc1`, the GFP+ MAC1+ double positive came out at 23.7% and the normalized GFP-positive differentiation was 207% (active).

Turning to `Cc1ccc(S(=O)(=O)NCCNC(C)c2ccc(Br)cc2)cc1` (configuration not stated), the GFP+ MAC1+ double positive was 1% and the outcome was inactive.

Regarding `Cc1ccc(S(=O)(=O)NCCSC(C)(C)C)cc1`, the GFP+ MAC1+ double positive was found to be 5.2% and the normalized GFP-positive differentiation was 17.8% (active).

As to `O=C(/C=C/[C@H]1O[C@@H](n2ccc(=O)[nH]c2=O)[C@H](O)[C@@H]1O)NCc1ccccn1`, the GFP+ MAC1+ double positive was determined as 1.5% and the molecule was classed as inactive.

Consider `COc1cccc(NC(=O)[C@H](Cc2c[nH]c3ccccc23)NC(=O)[C@@H]2Cc3ccccc3CN2)c1`, for which the GFP+ MAC1+ double positive amounted to 5.1% and the normalized GFP-positive differentiation was 8.43% (active).

In the case of `Cc1cc(C)nc(SCc2nnc(SCC(=O)OC3CCCCC3)o2)n1`, the GFP+ MAC1+ double positive amounted to 1.3% and the outcome was inactive.

For `O=S1(=O)CC(N2CCN(Cc3ccccc3F)CC2)CN1Cc1cn(Cc2cccc(C(F)(F)F)c2)nn1` (configuration not stated), the GFP+ MAC1+ double positive was found to be 1% and the call was inactive.

As for `CC(C)C[C@H]1CNC(=O)C(=O)N1C[C@H]1CCCN1C[C@H](Cc1ccc(O)cc1)N1C[C@H](CC(C)C)N(CC2CCCCCC2)C(=O)C1=O`, the GFP+ MAC1+ double positive worked out at 1.3% and the result was inactive.

In the case of `CCN(CC)C(=O)C1CCCN(Cc2cccc(Cl)c2)C1` (configuration not stated), the GFP+ MAC1+ double positive turned out to be 1% and the molecule was classed as inactive.

Regarding `CC(C)(C)C1CCC(=O)N2CCC[C@]2(c2ccccc2)C1` (some centres not stated), the GFP+ MAC1+ double positive is 1% and the call was inactive.

Turning to `CCCCn1c(N)c(N(CCOC)C(=O)c2cccc(S(=O)(=O)N(C)c3ccccc3)c2)c(=O)[nH]c1=O`, the GFP+ MAC1+ double positive turned out to be 1.3% and the normalized GFP-positive differentiation was 16.7% (active).

As to `Cc1ccc(NC(=O)CCC(=O)c2ccc(Br)cc2)cc1`, the GFP+ MAC1+ double positive is 0.4% and the result was inactive.

`O=C(O)Cc1ccc(NCc2ccccc2Cl)cc1`: the GFP+ MAC1+ double positive turned out to be 0.6% and the call was inactive.

As to `CCOC(=O)c1c(-c2ccc(C)cc2)csc1/N=C(\C)C1=C(O)c2ccccc2C1=O`, the GFP+ MAC1+ double positive turned out to be 10.3% and the normalized GFP-positive differentiation is 142% (active).

On to `CC(C)n1cnc2c(NCc3ccccc3)cc(OCC3CCN(C)CC3)cc21`, for which the GFP+ MAC1+ double positive was determined as 8.3% and the normalized GFP-positive differentiation was 28.4% (active).

In the case of `CCOc1ccc(CCN2C(=O)C(=O)N([C@@H](CC(C)C)CN3CCC[C@H]3CN3C(=O)C(=O)NC[C@@H]3Cc3ccccc3)C[C@@H]2CC(C)C)cc1`, the GFP+ MAC1+ double positive was found to be 1.6% and the result was inactive.

Turning to `CCOC(=O)c1c(-c2cccc(C)c2)csc1NC(=O)c1c(-c2ccccc2)noc1C`, the GFP+ MAC1+ double positive is 15.3% and the normalized GFP-positive differentiation was 89% (active).

In the case of `COc1ccc(N2c3ccccc3CN(Cc3ccccc3)[C@@H](C)[C@H]2Cc2ccc(-c3ccccc3)cc2)cc1`, the GFP+ MAC1+ double positive is 3% and the outcome was inactive.

For `CCOC(=O)[C@]12CCCC=C1N(CCC1=CCCCC1)C(=O)[C@H](CC(=O)NCCCOC)C2`, the GFP+ MAC1+ double positive is 2.8% and the outcome was inactive.

For `CC(C)(C)SCCNC(=O)c1cccc([N+](=O)[O-])c1`, the GFP+ MAC1+ double positive came to 1.8% and the molecule was called inactive.

Take `CC(=O)C1=CCC(c2ccccc2)N(S(=O)(=O)c2ccc(C)cc2)C1` (configuration not stated): the GFP+ MAC1+ double positive was determined as 1.6% and the result was inactive.

With `Cc1ccc(S(=O)(=O)N2CCN(c3ccccc3)CC2)cc1C`, the GFP+ MAC1+ double positive was 0.5% and the call was inactive.

As to `COc1cc(OC)cc(C(=O)NCCCn2ccnc2)c1`, the GFP+ MAC1+ double positive came out at 0.7% and the molecule was called inactive.

Regarding `CCOC(=O)[C@]12CCCC=C1N(CCC1=CCCCC1)C(=O)[C@H](CC(=O)N1CCCCC1)C2`, the GFP+ MAC1+ double positive was determined as 3% and the result was inactive.

On to `NC(Cc1ccc(F)cc1)c1csc(Nc2nncc3ccccc23)n1` (configuration not stated), for which the GFP+ MAC1+ double positive came out at 0.8% and the molecule was called inactive.

As to `CSc1ccc(CN2CCC2(C)C(=O)NCc2ccccc2Br)cc1` (configuration not stated), the GFP+ MAC1+ double positive amounted to 0.7% and the molecule was called inactive.

Consider `CC1(C(=O)Nc2ccc3c(c2)OCCO3)CSCC(=O)N1CCOc1ccccc1` (configuration not stated), for which the GFP+ MAC1+ double positive came to 3.3% and the result was inactive.

In the case of `O=C(N[C@H]1CC[C@H](CC(=O)N2CCCCC2)O[C@@H]1CO)c1cccc(F)c1`, the GFP+ MAC1+ double positive came out at 1.6% and the molecule was classed as inactive.

`CN1OC[C@@H]2CN(C(=O)C(C)(C)C)[C@H](c3ccc(-n4ccnc4)cc3)C[C@@H]21`: the GFP+ MAC1+ double positive came to 0.2% and the result was inactive.

Take `COc1ccc(C(=O)C[n+]2ccc(N)c(C)c2C)cc1`: the GFP+ MAC1+ double positive came to 10.1% and the normalized GFP-positive differentiation is 39.6% (active).

Regarding `CCCCCc1c(Cc2ccccc2)ncn1CCc1ccccc1OC`, the GFP+ MAC1+ double positive came to 3.9% and the result was inactive.

Consider `Cc1ccc(C(=O)NNC(=O)c2ccncc2)cc1S(=O)(=O)N1CCCCC1`, for which the GFP+ MAC1+ double positive is 0.5% and the result was inactive.

In the case of `O=C(Nc1cccc2ccccc12)c1[nH]c(-c2ccccc2)c2c1C(=O)N(C1CC1)C2=O`, the GFP+ MAC1+ double positive stood at 1.2% and the call was inactive.

As for `COc1cccc(OC)c1C(=O)NC(=S)NCc1ccco1`, the GFP+ MAC1+ double positive worked out at 0.3% and the molecule was called inactive.
